Our source for the z-score values is PubChem BioAssay.

Active and inactive are the calls of the source.

This test can be described thus: splicing luciferase reporter signal modulators, primary screen, spliceosome inhibition project, cell-based, HEK293, splice +/- reporter (AID 1101).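 Further: HEK293 cells carrying a splicing-competent luciferase reporter gene; test concentration not given here.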 Conditions: luminescence, 24 h, higher = more signal, called active from +8 up or from −8 down. A general note: Reporter assays use an easily measured gene product as a stand-in for the process of interest.
As for `C=C(CCCC)C(=O)CC[C@@H](OC(=O)c1ccccc1-c1ccccc1C(=O)O)c1ccc(CO)o1`, the z-score was 0.716 (inactive).

In the case of `O=C1c2ccccc2[C@](Cc2ccccc2I)(C(=O)O)[C@H](c2ccc(CO)cc2)N1Cc1ccccc1C(F)(F)F`, the z-score is 0.185 (inactive).

On to `O[C@@H](Cc1ccccc1)[C@@H](/C=C/c1ccccc1)NCc1ccccc1Br`, for which the z-score was 0.761 (inactive).

Turning to `O=C(NCc1ccccc1)[C@@H]1c2ccccc2C(=O)N(Cc2cc(F)cc(C(F)(F)F)c2)[C@H]1c1ccc(CO)cc1`, the z-score is -0.945 (inactive).

For the molecule `CCCCN1CC=CC23O[C@@H]4/C=C\CCCOC(=O)C4[C@H]2C(=O)N(C(C)CO)[C@@H]3C1=O` (stereo not given in full), the z-score is -0.577 (inactive).

For the molecule `CC(C)C(CO)N1C(=O)[C@@H]2[C@H]3C(=O)OCC=C[C@H]3OC23C=CCN(c2ccc4ccccc4c2)C(=O)[C@@H]13` (stereo not given in full), the z-score is 0.0617 (inactive).

For `C=C(/C(=C/C[C@@H](OC(=O)c1ccncc1)c1ccc(CO)o1)c1cc(C(=O)OC)ccc1OC)C(C)C`, the z-score is 0.614 (inactive).

For the molecule `C=CC[C@@]1(C(=O)OC)N=C(c2ccc(OCCCO)cc2)O[C@@H]1c1ccccc1CN=[N+]=[N-]`, the z-score was -1.54 (inactive).

Regarding `[N-]=[N+]=Nc1ccccc1[C@H]1OC(c2ccc(OCCCO)cc2)=N[C@@]1(CCS(=O)(=O)c1ccccc1)C(=O)N1CCOCC1`, the z-score was -0.829 (inactive).

For `C=CCN1C(=O)[C@@]2(O[C@@H](CCO)[C@H]([Si](C)(C)c3ccc(OC)cc3)[C@H]2C)c2cc(N3C(=O)COc4ccccc43)ccc21`, the z-score was -3.26 (inactive).

As for `CCCC[C@H]1OB(O)C[C@H]2C1=C(COc1ccccc1)C[C@H]1C(=O)N(Cc3ccccc3)C(=O)[C@H]12`, the z-score is -0.788 (inactive).

Regarding `C#C[C@H](O[Si](C#CCCCCCC)(C(C)C)C(C)C)c1ccccc1`, the z-score was -0.22 (inactive).

On to `C=CCNC(=O)[C@H]1[C@@H]2C(=O)O[C@@H](c3ccccc3)[C@@H](c3ccccc3)N2[C@@H](c2ccc(O)cc2)[C@]12C(=O)Nc1ccc(C#Cc3ccc(OC)cc3)cc12`, for which the z-score was 0.338 (inactive).

Take `[N-]=[N+]=NCc1ccccc1C[C@@]1(C(=O)NCc2ccccc2)N=C(c2ccc(OCCCO)cc2)O[C@@H]1c1ccccc1CN=[N+]=[N-]`: the z-score is 0.48 (inactive).

With `C[N+](C)(C)CCCC[C@@H]1NC(=O)[C@H]2C[C@@H](C(=O)O)[C@@H](c3cccc(OCCO)c3)N2C1=O`, the z-score was -0.246 (inactive).

In the case of `C=CCN1Cc2ccccc2C[C@@]2(COC(c3ccc(OCCCO)cc3)=N2)C1=O`, the z-score is -1.13 (inactive).

With `[N-]=[N+]=NCc1ccccc1C[C@]1(C(N)=O)N=C(c2ccc(OCCCO)cc2)O[C@H]1c1ccccc1N=[N+]=[N-]`, the z-score is -0.288 (inactive).

In the case of `CC(C)N1C(=O)c2ccccc2[C@](C)(C(=O)NCCCN(C)C)[C@@H]1c1ccc(CO)cc1`, the z-score was -0.297 (inactive).

As to `COCCOC(=O)N1C(=O)[C@@]2(c3ccccc31)[C@H](C(=O)N1CCCCCCC1)[C@H]1C(=O)O[C@H](c3ccccc3)[C@H](c3ccccc3)N1[C@@H]2c1ccccc1OCCO`, the z-score is -0.0563 (inactive).

Take `C=C(COC)C(=O)CC[C@@H](OC(=O)c1ccccc1-c1ccccc1C(=O)O)c1ccc(CO)o1`: the z-score is -1.24 (inactive).

For the molecule `COCCn1c(C(=O)N2CCCC2)cc2c1C[C@H]1CN(C(=O)c3ccccc3)[C@@](Cc3ccc(OC)cc3)(C(=O)OC)[C@@H]21`, the z-score is -1.82 (inactive).

As to `COc1ccc([Si](C)(C)[C@H]2[C@H](CC(=O)N3CCC[C@H]3CO)O[C@@]3(C(=O)N(c4ccccc4)c4ccccc43)[C@@H]2C)cc1`, the z-score was -1.82 (inactive).

Turning to `C=CCC(OC(C)=O)[C@@H]1[C@@H](N(Cc2cc3ccccc3o2)C(=O)c2ccc(-c3ccccc3)cc2)c2cc(OCCCO)ccc2N1C(=O)Cc1ccc2ccccc2c1` (stereo not given in full), the z-score was 0.121 (inactive).

Regarding `C/C=C/[C@H](CCn1cc([C@H](O)c2ccccc2)nn1)[Si](C)(C)c1ccc(OC)cc1`, the z-score is 0.264 (inactive).

Take `CCCC[C@@H]1C[C@H]1[C@@H](NC(=O)c1ccccc1)c1ccccc1`: the z-score was 0.308 (inactive).

With `O=C1OCCC=C[C@H]2OC34C=CCN(c5ccc6ccccc6c5)C(=O)[C@H]3N(CCCCCCO)C(=O)[C@@H]4C12` (stereo not given in full), the z-score is -0.225 (inactive).

Regarding `COc1ccc([Si](C)(C)[C@H]2[C@H](CC(=O)N(CCO)Cc3ccccc3)O[C@@]3(C(=O)N(Cc4cccc(N5C(=O)c6cccc7cccc5c67)c4)c4ccccc43)[C@@H]2C)cc1`, the z-score is -2.5 (inactive).

Turning to `C=CCC(OC(C)=O)[C@@H]1[C@@H](N(Cc2cc3ccccc3o2)C(=O)c2cccc3ccccc23)c2cc(OCCCO)ccc2N1C(=O)Cc1ccc(OC)cc1` (stereo not given in full), the z-score is -1.04 (inactive).

`COC(=O)[C@@]1(Cc2ccc(OC)cc2)[C@H]2c3cc(C(=O)N4CCCC4)n(CCc4ccccn4)c3C[C@H]2CN1C(=O)c1ccccc1`: the z-score was -1.36 (inactive).

Regarding `C=CCN1C(=O)[C@]2(Cc3ccccc31)N=C(c1ccc(OCCCO)cc1)O[C@@H]2c1ccccc1`, the z-score was 0.105 (inactive).

For the molecule `CCCC[C@H]1OB(O)C[C@H]2C1=C(C)Cn1c(=O)n(-c3ccccc3)c(=O)n12`, the z-score was -0.293 (inactive).

As to `CCN(CC)c1ccc(N2CC=CC34O[C@@H]5C=CCOC(=O)[C@@H]5[C@H]3C(=O)N(CCCCCO)[C@@H]4C2=O)cc1` (stereo not given in full), the z-score was 0.223 (inactive).

With `C#C[C@H]1Oc2ccccc2S(=O)(=O)N2CCC[C@@H]12`, the z-score was 0.724 (inactive).

In the case of `O=C1C[C@@](C(=O)O)(c2ccc([N+](=O)[O-])cc2)[C@@H](c2ccc(CO)cc2I)N1CC12CC3CC(CC(C3)C1)C2`, the z-score was -0.0388 (inactive).

On to `CCOC(=O)N1C(c2ccc(OCCCO)cc2)=NC(C(=O)OC)N1C(=O)OCC` (stereo not given), for which the z-score is -0.641 (inactive).
